Screening results deposited in PubChem BioAssay by National Center for Advancing Translational Sciences (NCATS).
AMA1 RON2 block = AMA1-RON2 (P. falciparum) interaction inhibition; Potency, µM (titrated, usually from 58.2 µM), inactives show at the top dose activity change, negative = inhibition, actives largely listed as inhibitors; 360,000 compounds, 0.2% hits; AlphaScreen AMA1-biotinylated RON2 peptide binding;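 note: 0% = vehicle wells and -100% = peptide control; nearly all actives have a fitted effect of over 45% in size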
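AMA1 (3D7) with his tag at 25 nM final met compounds first, then biotinylated RON2 peptide at 25 nM; detection used donor plus acceptor beads, 10 µg/mL apiece, read by AlphaScreen after 30 min at room temperature.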
AmpC no deterg = AmpC beta-lactamase inhibition without detergent. AmpC nitrocefin hydrolysis, absorbance 480 nm, 0.0001% Triton. Potency, µM (highest dose often 57.1 µM), for the others: top-dose activity change, negative = inhibition, most hits filed as inhibitors. 330,000 compounds, 0.52% hits;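 note: plate controls were no compound for no effect and no enzyme for full effect; nearly all actives have a fitted effect of over 20% in size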
Target sequence (P00811 whole entry, looked up): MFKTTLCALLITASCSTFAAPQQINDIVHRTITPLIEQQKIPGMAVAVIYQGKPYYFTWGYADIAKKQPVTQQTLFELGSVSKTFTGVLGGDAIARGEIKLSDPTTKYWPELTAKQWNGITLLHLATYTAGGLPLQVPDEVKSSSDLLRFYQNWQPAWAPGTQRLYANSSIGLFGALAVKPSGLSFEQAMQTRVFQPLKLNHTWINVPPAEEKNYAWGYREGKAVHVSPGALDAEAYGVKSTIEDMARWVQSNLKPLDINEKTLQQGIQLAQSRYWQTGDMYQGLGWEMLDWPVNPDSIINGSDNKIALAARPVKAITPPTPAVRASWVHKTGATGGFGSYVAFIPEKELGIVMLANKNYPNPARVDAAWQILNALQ
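20 mM phosphate pH 7.0 + 0.01% (detergent screen) or 0.0001% Triton X-100; 5.3 nM AmpC reagent; cpd preinc 15 min RT; nitrocefin (800 uM stock) to start; A480 q20 s × 4 min; Activity was normalised to no-enzyme and no-compound control wells.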
Sm TGR inh = S. mansoni TGR enzyme inhibition; Q962Y6; purified TGR, DTNB reduction, TNB absorbance 405 nm; Potency, µM (doses to about 114 µM), for the others: top-dose activity change, negative = inhibition, most hits filed as inhibitors; 360,000 compounds, 3% hits; AID 485364; note: nearly all actives have a fitted effect of over 60% in size
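TGR 20 nM + NADPH 100 uM (dispensed conc.), cpd preinc 15 min RT; start with NADPH (500 uM addition) then DTNB (15 mM addition). Kinetic TNB absorbance, 405 nm filter. Four-parameter Hill fit across titration.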
FMDV inh = antivirals against foot and mouth disease virus. 410,000 compounds, 1.2% hits. AID 1159524. Potency, µM (top dose mostly 57.9 µM), for the others: top-dose activity change, negative = inhibition, most hits filed as inhibitors. FMDV antiviral cell-based qHTS; calls by dose curve; tested in HEK293T cells; note: read-out not given here; nearly all actives have a fitted effect of over 45% in size
AmpC inh detg = AmpC beta-lactamase inhibition with detergent present | P00811 | AmpC hydrolysis of nitrocefin, absorbance 480 nm, 0.01% Triton | Potency, µM (doses to about 114 µM), without a hit: at the top dose activity change, negative = inhibition, actives largely listed as inhibitors | 370,000 compounds, 0.041% hits;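 note: 0% = no-compound wells and -100% = no-enzyme wells; nearly all actives have a fitted effect of over 25% in size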
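20 mM phosphate pH 7.0 + 0.01% (detergent screen) or 0.0001% Triton X-100; 5.3 nM AmpC reagent; cpd preinc 15 min RT; nitrocefin (800 uM stock) to start; A480 q20 s × 4 min; Activity was normalised to no-enzyme and no-compound control wells.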
Starred values were filed as active, the others as inactive; [ ] = another dose, or the depositor's remark. Only some compounds are listed: those with a hit (about 4.1% of all), similar ones and a draw of the others. Unless noted, calls come from the whole dose curve; as a rule, active = well fitted curve in the direction sought with a large enough effect; inconclusive = small, poorly fitted or top-dose-only effect, or another doubt; inactive = no such curve, though single readings can be large; an effect the other way counts as inactive or inconclusive. Unless noted, % is set by controls: 0 for no effect and ±100 for the full control effect; potency is the fitted concentration of half-maximal effect.

What do the screens show for `Cc1ccc(CNC(=O)CCCn2c(=O)c3ccccc3n(Cc3ccccc3C)c2=O)cc1`?
Sm TGR inh: 2.7%; FMDV inh: -21.0%; AmpC inh detg: 16.4%

How did COc1ccc(OC)c(CCNC(=O)c2cc3cccc4c3n2CCS4)c1 do in these assays?
Sm TGR inh: 3.0%; FMDV inh: 4.47µM*; AmpC inh detg: 16.0%

How did Cc1ccc(Cn2c(CN3CCC(C(=O)NCC(C)c4ccccc4)CC3)cc3ccccc32)cc1 (stereo not drawn) do in these assays?
Sm TGR inh: -3.1%; FMDV inh: 22.1%; AmpC inh detg: 13.3%

How did COC(=O)CNC(c1ccccc1)c1cc(Br)ccc1NC(=O)CCN1CCOCC1 (stereo not drawn) do in these assays?
AMA1 RON2 block: 15.8%; AmpC no deterg: 178.9%; Sm TGR inh: 8.91µM*; FMDV inh: -0.9%; AmpC inh detg: 0.9%

What do the screens show for `Cc1[nH]n(-c2ccccc2)c(=O)c1/C=N/NC(=O)c1cccc([N+](=O)[O-])c1`?
AMA1 RON2 block: inconclusive; AmpC no deterg: -16.2%; Sm TGR inh: 11.5%; FMDV inh: 0.0%; AmpC inh detg: -14.9%

Results for COc1ccc(C2=NN(c3ccccc3)C(=O)/C2=C\c2ccc(O)c(OC)c2)cc1 ?
AMA1 RON2 block: -12.2%; AmpC no deterg: -29.6%; Sm TGR inh: -7.0%; FMDV inh: 36.7%; AmpC inh detg: -8.2%

Results for O=S(=O)(c1ccc(NC(=S)Nc2ccc(OC(F)F)cc2)cc1)N1CCOCC1 ?
AMA1 RON2 block: 19.1%; AmpC no deterg: -18.3%; Sm TGR inh: 44.7µM*; FMDV inh: 35.1%; AmpC inh detg: -8.6%

Results for COc1cc(=O)n2c(c1C(=O)N(C)Cc1nonc1C)CCN(C(=O)c1cc(C)cc(C)c1)CC2 ?
FMDV inh: 15.1%

What do the screens show for `Cc1c([N+](=O)[O-])c(C(=O)Sc2ccc(Br)cc2)nn1C`?
AMA1 RON2 block: 14.8%; AmpC no deterg: -9.5%; Sm TGR inh: 0.501µM*; FMDV inh: -3.9%; AmpC inh detg: 10.7%

Results for Cc1nc(CS(=O)(=O)c2ccccc2)cc(Sc2ccc(Cl)cc2)n1 ?
AMA1 RON2 block: -1.7%; AmpC no deterg: 3.98µM*; Sm TGR inh: -5.1%; FMDV inh: -12.4%; AmpC inh detg: 0.4%

How did NC1=NC(=O)C(=Cc2ccccc2)S1 do in these assays?
AMA1 RON2 block: -4.0%; FMDV inh: 11.0%

What do the screens show for `CCOC(=O)C1CCCN(c2c(N3CCN(C4CCCCC4)CC3)c(=O)c2=O)C1` (stereo not drawn)?
AMA1 RON2 block: 8.3%; AmpC no deterg: -3.2%; Sm TGR inh: 2.4%; FMDV inh: 5.2%; AmpC inh detg: -9.4%

What do the screens show for `CCn1c(-c2cccnc2)nc2cc(NC(=O)COC)cc(C(=O)N3CC[C@@H]4CCCC[C@H]4C3)c21`?
FMDV inh: -6.7%

How did C[C@]12CC[C@@H]3c4ccc(O)cc4CC[C@H]3[C@@H]1CC[C@@H]2OC(=O)CCC(=O)O do in these assays?
AMA1 RON2 block: -11.2%; AmpC no deterg: -54.8%; Sm TGR inh: 44.7µM*; FMDV inh: -13.7%; AmpC inh detg: -12.5%

What do the screens show for `CC(=O)Cc1nsc(NC(=O)c2ccc(COc3ccccc3)o2)n1`?
AMA1 RON2 block: 5.6%; AmpC no deterg: -29.4%; Sm TGR inh: 44.7µM*; FMDV inh: 8.5%; AmpC inh detg: 1.3%

Results for COc1ccc(NC(=O)c2c(NCc3cccc(OC)c3)sc3c2CCC3)cc1 ?
Sm TGR inh: inconclusive; FMDV inh: -7.3%; AmpC inh detg: -4.4%

Results for O=C1ON=C(c2ccccc2)/C1=C/c1cccnc1 ?
AMA1 RON2 block: -11.9%; AmpC no deterg: -14.5%[11.4 µM]; Sm TGR inh: -32.9%; FMDV inh: 4.2%; AmpC inh detg: -8.4%

How did CCN(Cc1ccccc1)S(=O)(=O)c1ccc(C(=O)N2CCN(c3nc4ccccc4s3)CC2)cc1 do in these assays?
AMA1 RON2 block: 17.5%; AmpC no deterg: -13.3%; Sm TGR inh: 0.8%; FMDV inh: 10µM*; AmpC inh detg: -3.3%
